Activity calls are given as the source filed them. The calls were made as follows: active = hit-call score of the fitted dose curve at least 0.9, where 1 is the maximum; inactive = score below 0.9.

The nature of the first assay: CCTE_Shafer_MEA_acute_spike_number: CCTE's Neural Acute Assay for Total Number of Spikes, Shafer Lab (AID 2284008).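 As to AC50: curve fitted for decrease in spike count so AC50 reflects inhibitors.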 The method, boiled down:
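Rat primary cortical neurons on 48-well MEA plates, DIV 13 or 15, at 37 C. 40 min baseline then 40 min with compound (0.03-40 uM); spikes detected at 8x rms noise, expressed as percent change from baseline.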
Turning to `CCOc1nc(F)cc2nc(S(=O)(=O)Nc3c(Cl)cccc3Cl)nn12`, the call was inactive.

Consider `CNC(=O)Oc1cccc2ccccc12`, for which the compound was classed as inactive.

Consider `N#CN=C1SCCN1Cc1ccc(Cl)nc1`, for which the compound was classed as inactive.

In the case of `CCOc1cc(C(C)(C)C)ccc1C1COC(c2c(F)cccc2F)=N1` (configuration not stated), the AC50 was 3.32 µM (active).

As to `CC1(C)CCC(=Cc2ccc(Cl)cc2)C1(O)Cn1cncn1` (configuration not stated), the compound was classed as inactive.

A further assay is described as follows: CCTE_Shafer_MEA_acute_firing_rate_mean: CCTE's Neural Acute Assay for Mean Firing Rate, Shafer Lab (AID 2284009).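 Also: analyzed for loss of signal so actives lower firing rate relative to DMSO.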 The method, boiled down: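 Percent change in well-mean firing rate was derived from extracellular spikes detected at 8x rms noise (300-5000 Hz band-pass) before and after a 40-min compound exposure. Cultures were primary rat cortical neurons, tested at 0.03-40 uM.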
Turning to `CCOc1nc(F)cc2nc(S(=O)(=O)Nc3c(Cl)cccc3Cl)nn12`, the compound was called inactive.

Regarding `CNC(=O)Oc1cccc2ccccc12`, the result was inactive.

Regarding `N#CN=C1SCCN1Cc1ccc(Cl)nc1`, the call was inactive.

As to `CCOc1cc(C(C)(C)C)ccc1C1COC(c2c(F)cccc2F)=N1` (configuration not stated), the AC50 was 3.32 µM (active).

For the compound `CC1(C)CCC(=Cc2ccc(Cl)cc2)C1(O)Cn1cncn1` (configuration not stated), the compound was classed as inactive.

The nature of a further assay: CCTE_Harrill_HTTr_Viability_MCF7: CCTE's 6-hour Cell Viability Assessment for the High-Throughput Transcriptomics (HTTr) Platform, in MCF-7 cells cultured in DMEM + 10% fetal bovine serum, Harrill Lab (AID 2284010). The gist of the method: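 Membrane integrity was scored by high-content imaging of propidium iodide dye exclusion after a 6 h exposure across an eight-point dilution series. Data were fitted bidirectionally relative to DMSO as negative control and baseline.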
On to `CSC(=O)c1c(C(F)F)nc(C(F)(F)F)c(C(=O)SC)c1CC(C)C`, for which the result was inactive.

On to `CCC(C)n1c(=O)[nH]c(C)c(Br)c1=O` (configuration not stated), for which the result was inactive.

As for `CS(=O)(=O)c1ccc(C(=O)C2C(=O)CCCC2=O)c([N+](=O)[O-])c1`, the result was inactive.

Take `CCOc1nc(C(Cl)(Cl)Cl)ns1`: the result was inactive.

For the compound `COc1cc(OC)nc(NC(=O)NS(=O)(=O)c2ncccc2OCC(F)(F)F)n1`, the outcome was inactive.

Regarding `COP(=O)(OC)O/C(C)=C/C(=O)N(C)C`, the result was inactive.

In the case of `N#Cc1c(Cl)cccc1Cl`, the outcome was inactive.

For `O=P(O)(O)CCCl`, the result was inactive.

Take `CC(C)NC(=O)N1CC(=O)N(c2cc(Cl)cc(Cl)c2)C1=O`: the outcome was inactive.

Turning to `CCNC(=O)NC(=O)C(C#N)=NOC`, the result was inactive.

Turning to `CC1(C)CON(Cc2ccccc2Cl)C1=O`, the outcome was inactive.

Regarding `COC(=O)c1c(C(F)F)nc(C(F)(F)F)c(C2=NCCS2)c1CC(C)C`, the result was inactive.

On to `CCOc1nc(F)cc2nc(S(=O)(=O)Nc3c(Cl)cccc3Cl)nn12`, for which the outcome was inactive.

Consider `CCCCOCN(C(=O)CCl)c1c(CC)cccc1CC`, for which the result was inactive.

For `CN=C=S`, the result was inactive.

As for `CNC(=O)Oc1cccc2ccccc12`, the result was inactive.

Turning to `COC(=O)NS(=O)(=O)c1ccc(N)cc1`, the result was inactive.

As for `Nc1c(Cl)c(Cl)nc(C(=O)O)c1Cl`, the result was inactive.

Regarding `COCc1cnc(C2=NC(C)(C(C)C)C(=O)N2)c(C(=O)O)c1` (configuration not stated), the outcome was inactive.

As for `O=c1n(Cl)c(=O)n(Cl)c(=O)n1Cl`, the outcome was inactive.

`Nc1cnn(-c2ccccc2)c(=O)c1Cl`: the result was inactive.

With `CNC(=O)N(C)c1nnc(C(C)(C)C)s1`, the result was inactive.

Turning to `N#CN=C1SCCN1Cc1ccc(Cl)nc1`, the outcome was inactive.

Regarding `CC(C)Nc1nc(Cl)nc(NC(C)C)n1`, the outcome was inactive.

Take `CCOc1cc(C(C)(C)C)ccc1C1COC(c2c(F)cccc2F)=N1` (configuration not stated): the result was inactive.

In the case of `Cc1cnc(C2=NC(C)(C(C)C)C(=O)N2)c(C(=O)O)c1` (configuration not stated), the outcome was inactive.

For `O=C(O)c1c(Cl)ccc2cc(Cl)cnc12`, the result was inactive.

Regarding `CC(C)Oc1cccc(NC(=O)c2ccccc2C(F)(F)F)c1`, the outcome was inactive.

Consider `Cc1cc(C)nc(Nc2ccccc2)n1`, for which the result was inactive.

As to `CS(=O)(=O)c1cc(C(F)(F)F)ccc1C(=O)c1cnoc1C1CC1`, the outcome was inactive.

Regarding `CC1(C)CCC(=Cc2ccc(Cl)cc2)C1(O)Cn1cncn1` (configuration not stated), the result was inactive.

Consider `COc1cc(Cl)c(OC)cc1Cl`, for which the outcome was inactive.

On to `C=CCOC(=O)C(C)(C)OC(=O)c1cc(-n2c(=O)cc(C(F)(F)F)n(C)c2=O)ccc1Cl`, for which the result was inactive.

With `COP(=S)(OC)Oc1ccc([N+](=O)[O-])c(C)c1`, the outcome was inactive.

With `Clc1cccc(C(Cl)(Cl)Cl)n1`, the outcome was inactive.

Turning to `COC(=O)NC(=S)Nc1ccccc1NC(=S)NC(=O)OC`, the result was inactive.

Another assay can be described thus: CCTE_Harrill_HTTr_Apoptosis_MCF7: CCTE's 6-hour Apoptosis Assessment for the High-Throughput Transcriptomics (HTTr) Platform, in MCF-7 cells cultured in DMEM + 10% fetal bovine serum, Harrill Lab (AID 2284011). The gist of the method:
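MCF-7 cells in DMEM + 10% FBS exposed 6 h to chemicals over an eight-point dilution series. Caspase-3/7 activation imaged by high-content CellEvent Green staining; fitted bidirectionally versus DMSO.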
In the case of `CSC(=O)c1c(C(F)F)nc(C(F)(F)F)c(C(=O)SC)c1CC(C)C`, the result was inactive.

Take `CCC(C)n1c(=O)[nH]c(C)c(Br)c1=O` (configuration not stated): the outcome was inactive.

`CS(=O)(=O)c1ccc(C(=O)C2C(=O)CCCC2=O)c([N+](=O)[O-])c1`: the result was inactive.

Consider `CCOc1nc(C(Cl)(Cl)Cl)ns1`, for which the result was inactive.

In the case of `COc1cc(OC)nc(NC(=O)NS(=O)(=O)c2ncccc2OCC(F)(F)F)n1`, the outcome was inactive.

On to `COP(=O)(OC)O/C(C)=C/C(=O)N(C)C`, for which the outcome was inactive.

`N#Cc1c(Cl)cccc1Cl`: the outcome was inactive.

On to `O=P(O)(O)CCCl`, for which the outcome was inactive.

With `CC(C)NC(=O)N1CC(=O)N(c2cc(Cl)cc(Cl)c2)C1=O`, the result was inactive.

With `CCNC(=O)NC(=O)C(C#N)=NOC`, the result was inactive.

For `CC1(C)CON(Cc2ccccc2Cl)C1=O`, the result was inactive.

For the compound `COC(=O)c1c(C(F)F)nc(C(F)(F)F)c(C2=NCCS2)c1CC(C)C`, the result was inactive.

With `CCOc1nc(F)cc2nc(S(=O)(=O)Nc3c(Cl)cccc3Cl)nn12`, the result was inactive.

On to `CCCCOCN(C(=O)CCl)c1c(CC)cccc1CC`, for which the outcome was inactive.

With `CN=C=S`, the outcome was inactive.

For `CNC(=O)Oc1cccc2ccccc12`, the outcome was inactive.

Regarding `COC(=O)NS(=O)(=O)c1ccc(N)cc1`, the result was inactive.

In the case of `Nc1c(Cl)c(Cl)nc(C(=O)O)c1Cl`, the outcome was inactive.

For the compound `COCc1cnc(C2=NC(C)(C(C)C)C(=O)N2)c(C(=O)O)c1` (configuration not stated), the outcome was inactive.

On to `O=c1n(Cl)c(=O)n(Cl)c(=O)n1Cl`, for which the outcome was inactive.

Consider `Nc1cnn(-c2ccccc2)c(=O)c1Cl`, for which the result was inactive.

On to `CNC(=O)N(C)c1nnc(C(C)(C)C)s1`, for which the outcome was inactive.

For the compound `N#CN=C1SCCN1Cc1ccc(Cl)nc1`, the outcome was inactive.

Regarding `CC(C)Nc1nc(Cl)nc(NC(C)C)n1`, the result was inactive.

As for `CCOc1cc(C(C)(C)C)ccc1C1COC(c2c(F)cccc2F)=N1` (configuration not stated), the outcome was inactive.

Consider `Cc1cnc(C2=NC(C)(C(C)C)C(=O)N2)c(C(=O)O)c1` (configuration not stated), for which the outcome was inactive.

For the compound `O=C(O)c1c(Cl)ccc2cc(Cl)cnc12`, the result was inactive.

In the case of `CC(C)Oc1cccc(NC(=O)c2ccccc2C(F)(F)F)c1`, the outcome was inactive.

As to `Cc1cc(C)nc(Nc2ccccc2)n1`, the outcome was inactive.

For the compound `CS(=O)(=O)c1cc(C(F)(F)F)ccc1C(=O)c1cnoc1C1CC1`, the outcome was inactive.

Consider `CC1(C)CCC(=Cc2ccc(Cl)cc2)C1(O)Cn1cncn1` (configuration not stated), for which the result was inactive.

For `COc1cc(Cl)c(OC)cc1Cl`, the result was inactive.

For the compound `C=CCOC(=O)C(C)(C)OC(=O)c1cc(-n2c(=O)cc(C(F)(F)F)n(C)c2=O)ccc1Cl`, the outcome was inactive.

For the compound `COP(=S)(OC)Oc1ccc([N+](=O)[O-])c(C)c1`, the outcome was inactive.

Consider `Clc1cccc(C(Cl)(Cl)Cl)n1`, for which the result was inactive.

Regarding `COC(=O)NC(=S)Nc1ccccc1NC(=S)NC(=O)OC`, the outcome was inactive.
